The list is not random: actives were taken first. Their share in the collection is about 1.4%.
Giardia FBPA inh: qHTS Assay for Inhibitors of Fructose-1,6-bisphosphate Aldolase from Giardia Lamblia; purified Giardia FBPA; Potency, µM (top dose mostly 59.6 µM), usual class: inhibitors; 0.71% of 290,000 active; note: nearly all actives have a fitted effect of over 55% in size
Target sequence (A8B2U2 whole entry, looked up): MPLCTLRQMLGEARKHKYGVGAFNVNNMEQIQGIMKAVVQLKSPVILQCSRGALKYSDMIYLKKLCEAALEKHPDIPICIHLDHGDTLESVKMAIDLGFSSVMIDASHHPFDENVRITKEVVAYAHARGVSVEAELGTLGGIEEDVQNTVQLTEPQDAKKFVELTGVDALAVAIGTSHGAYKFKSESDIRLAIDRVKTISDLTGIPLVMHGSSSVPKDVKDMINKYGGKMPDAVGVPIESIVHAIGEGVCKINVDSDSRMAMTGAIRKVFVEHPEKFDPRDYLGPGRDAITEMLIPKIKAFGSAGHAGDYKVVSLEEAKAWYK
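40 nM FBPA preincubated 10 min at RT with compound (up to 57.5 uM final), then substrate plus GAPDH/TPI/NAD/arsenate coupling and diaphorase/resazurin added. Fluorescence read after 20 min at RT, 525/598 nm.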
AmpC detergent: qHTS Inhibitors of AmpC Beta-Lactamase (assay with detergent); 0.041% of 370,000 active; AID 485294, 2010; AmpC hydrolysis of nitrocefin, absorbance 480 nm, 0.01% Triton; P00811; Potency, µM (series often up to 114 µM), hits mostly inhibitors; note: nearly all actives have a fitted effect of over 25% in size
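AmpC (5.3 nM in the dispensed reagent) in 20 mM phosphate pH 7.0 with 0.01% (detergent screen) or 0.0001% Triton X-100 was preincubated with compounds for 15 min at room temperature. Nitrocefin was then added from an 800 uM solution, and hydrolysis was followed at 480 nm.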
SARS PLP yeast: qHTS of Yeast-based Assay for SARS-CoV PLP; S. cerevisiae expressing SARS-CoV PLpro, growth rescue; Potency, µM (top dose mostly 32.9 µM), most hits filed as activators; 0.19% of 330,000 active; AID 485353, 2010; calls by dose curve; note: nearly all actives have a fitted effect of over 55% in size
NS1 inh: qHTS Assay for Inhibitors of Influenza NS1 Protein Function | 0.4% of 270,000 active | Potency, µM (highest dose often 46.1 µM) | AID 2326, 2010; calls by dose curve; note: actives are rising curves; nearly all actives have a fitted effect of over 50% in size
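Recovery from NS1-induced slow growth read by OD600 in budding yeast switched to galactose assay medium (pH 6.0, -URA) at 1:100 dilution. Compound 23 nl per well; the matching strain lacking NS1 serves as control.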
AmpC inh no detg: qHTS Inhibitors of AmpC Beta-Lactamase (assay without detergent); P00811; AmpC nitrocefin hydrolysis, absorbance 480 nm, 0.0001% Triton; Potency, µM (series often up to 57.1 µM), most hits filed as inhibitors; 0.52% of 330,000 active; note: nearly all actives have a fitted effect of over 20% in size
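AmpC (5.3 nM in the dispensed reagent) in 20 mM phosphate pH 7.0 with 0.01% (detergent screen) or 0.0001% Triton X-100 was preincubated with compounds for 15 min at room temperature. Nitrocefin was then added from an 800 uM solution, and hydrolysis was followed at 480 nm.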
Hits are given with their value; i = inactive; ? = inconclusive; nt = no result given; [ ] = remark or other dose. Unless noted, calls come from the whole dose curve; as a rule, active = well fitted curve in the direction sought with a large enough effect; inconclusive = small, poorly fitted or top-dose-only effect, or another doubt; inactive = no such curve, though single readings can be large; an effect the other way counts as inactive or inconclusive.

SMILES	Giardia FBPA inh	AmpC detergent	SARS PLP yeast	NS1 inh	AmpC inh no detg
Cc1ccccc1NC(=O)Cc1nc(COC(=O)c2cccc(O)c2)cs1	nt	i	i	nt	i
CCCC[C@]12Cc3ccccc3C(O1)c1c(cc(-c3ccccc3)oc1=O)O2	2µM	i[22.9 µM]	i[6.58 µM]	i	i[11.4 µM]
Cn1nnc(NC(=S)NC(=O)c2ccco2)n1	1.3µM	i	i	i	i
COc1ccc(/C=N\NC(=O)c2ccc(F)cc2)cc1COc1ccccc1C(N)=O	nt	i	i	i	i
O=c1c(O)cc(C2Oc3cc(O)cc(O)c3CC2O)cc2c(C3Oc4cc(O)cc(O)c4CC3O)cc(O)c(O)c12 (stereo not given)	0.89µM	nt	nt	nt	nt
Cc1sc(-n2c(C)cc(/C=C3\SC(=S)NC3=O)c2C)c(C#N)c1C	i	i	i	i	14µM
Cc1cc(-c2ccc(N=Nc3c(S(=O)(=O)O)cc4cc(S(=O)(=O)O)cc(N)c4c3O)c(C)c2)ccc1N=Nc1c(S(=O)(=O)O)cc2cc(S(=O)(=O)O)cc(N)c2c1O	nt	13µM	i	nt	i
CCOC(=O)/C=C(\C)Sc1cc(O)c2ccccc2c1O	7.1µM	i	i	i	i
Cc1nnc(N/N=C/c2cc([N+](=O)[O-])c(N3CCC(C)CC3)cc2N2CCC(C)CC2)n1N	10µM	i	i	i	i
Cc1nnc(N/N=C/c2ccc(Br)cc2)n1N	?	?	i	i	i
O=C(CSc1nnnn1-c1ccc(Cl)cc1)NC(=O)Nc1ccc2c(c1)OCCO2	i	?	i	i	?
O=C(/C=C/c1ccc(O)c(O)c1)c1ccc(S(=O)(=O)N2CCCCCC2)cc1	?	?	?	i	25µM
Cc1ccc(NC(=O)CSc2nc(-c3cccs3)nc3cc(=O)[nH]n23)cc1	nt	i	nt	nt	nt
COc1ccccc1Nc1ccc(NC(=O)c2cccc([N+](=O)[O-])c2C)cc1	i	i	i	i	3.2µM
CCc1ccc(/C=N/NC(=O)c2cc(C)on2)s1	i	i	i	i	i
CC(=O)Nc1cccc(-c2cc(C)c3cc4c(cc3n2)OCO4)c1	i	i	i	i	i
COc1ccccc1OCC#CCN1CCCC1	?	i	i	i	i
CCN(CC)c1ccc(-c2sc(Nc3ccccc3)n[n+]2-c2ccc(F)cc2)cc1	i	i	i	i	i
COc1ccc(NC(=O)c2ccccc2[N+](=O)[O-])cc1	i	?	i	i	i
CCOC(=O)c1sc(NC(=O)C(C)(C)C)cc1C	i	?	i	i	10µM
CC1CC(C)(C)CC2(C1)NC(=O)N(CC(=O)NCCc1ccc3c(c1)OCCO3)C2=O (stereo not given)	i	i	i	i	i
Cc1ccc(NC(=O)CN(C)S(=O)(=O)c2cccc3cccnc23)cc1	i	?	i	i	i
Cc1ccc(OCCn2c(NC(=O)c3ccco3)nc3ccccc32)cc1	?	i	i	i	20µM
Cc1ccccc1NN1C(=O)C=CC1=O	i	i	i	i	0.14µM
CC(C)(C)OC(=O)NCCc1nnc(SCc2ccccc2Cl)o1	i	i	i	i	i
SMILES	Giardia FBPA inh	AmpC detergent	SARS PLP yeast	NS1 inh	AmpC inh no detg
Cc1ccc(-c2ccc(/C=N\n3cnnc3)o2)c(Br)c1	i	i	i	i	i
CCOC(=O)c1c(NC(=O)C2CCCCC2)sc2c1CCN(CC)C2	?	i	i	i	i
CCOC(=O)CC1C(=O)NCCN1S(=O)(=O)c1ccc(NC(C)=O)cc1 (stereo not given)	i	i	i	i	i
COc1ccc(Cl)cc1NC(=O)c1cnc2sccn2c1=O	i	?	i	i	3.5µM
Cc1cc(C)c(OCCCn2ccnc2)c(C)c1	?	?	i	i	i
O=C1c2sc3nc4n(c(=O)c3c2CCC1Br)CCCCC4 (stereo not given)	20µM	i	i	i	i
COc1cc(/C=C(/C#N)c2ccc(F)cc2)ccc1Oc1ccc([N+](=O)[O-])cn1	i	i	i	i	28µM
Cc1cc(/C=C2\SC(=S)NC2=O)c(C)n1-c1cccc(O)c1	i	i	i	i	18µM
CCC1Oc2ccccc2N(CC(=O)NCCCN2CCC(C)CC2)C1=O (stereo not given)	i	?	i	i	i
CCCCN(C)C(=O)CS(=O)(=O)Cc1nc(-c2cccc(OC)c2)oc1C	i	?	i	i	11µM
CSc1ccc(CN(C)CC(=O)Nc2c(F)cccc2F)cc1	20µM	?	i	nt	i[11.4 µM]
COC(=O)c1ccc(C(=O)OC)nc1	i	i	i	i	i
Cc1ccc(C2=NN(C(=O)CSc3nc4ncc(Cl)cc4[nH]3)C(c3ccco3)C2)cc1 (stereo not given)	i	?	i	nt	10µM
COc1cccc2cc(C(=O)CS(=O)(=O)c3ccc(C(C)(C)C)cc3)c(=O)oc12	nt	i	i	i	18µM
O=c1ccn(-c2cccc(C(F)(F)F)c2)nc1-c1ccn(-c2ccccc2)n1	32µM	i	i	i	i
O=C(CSc1nnnn1-c1ccccc1Cl)Nc1ccc2c(c1)OCCO2	i	i	i	i	32µM
COc1ccc(S(=O)(=O)Nc2ccccc2C(=O)OC2CCCN(C)C2)cc1OC (stereo not given)	i	i	i	i	i
O=C(NCCN1CCC(Cc2ccccc2)CC1)C1CCN(S(=O)(=O)N2CCC3(CC2)OCCO3)CC1	i	i	i	nt	i
O=C(Nc1cccc(C(F)(F)F)c1)c1sc(Cl)nc1C(F)(F)F	i	i	i	i	i
CC(C)(C)NS(=O)(=O)c1ccc(Oc2ncc(C(F)(F)F)cc2Cl)cc1	i	i	i	i	5µM
O=C(Nc1nc2ccccc2n1CCOc1ccccc1)c1ccco1	?	i	i	i	i
Cc1ccc(CSCC(=O)Nc2ccc3c(c2)OCO3)cc1	i	i	?	i	i
Cc1cccc(C)c1Nc1nnc(SCC(=O)c2ccc3c(c2)NC(=O)CO3)s1	i	i	i	?	25µM
CN1CCN(c2cc(=O)n(Cc3ccc(F)cc3)c(=O)[nH]2)CC1	i	i	i	i	0.56µM
CCOc1cc(-c2nc3c(c(CC)nn3-c3ccccc3)c3cc(OC)c(OC)cc23)ccc1O	nt	i	nt	nt	nt
NS(=O)(=O)c1cccc(NC(=O)CSc2nc3nc(-c4cccs4)cc(C(F)(F)F)c3c(=O)[nH]2)c1	i	i	i	i	16µM
C=CCOC(=O)C1=C(C)NC(C)=C(C(=O)OCC=C)C1c1cn(-c2ccccc2)nc1-c1ccco1	i	?	i	i	16µM
COc1ccc(/C=N/Nc2nnc(C)n2N)cc1OC	22µM	i	i	nt	i

Screening data (PubChem)
